Experimental data published in PubChem BioAssay (NCATS).
Records with an inconclusive call do not appear. Values without a mark were called inactive. Calls of active or inactive are those of the source. Calls follow the shape of the dose curve; as a rule, active = well fitted inhibition curve with a large enough effect; inconclusive = small, poorly fitted or top-dose-only effect; inactive = no such curve, though single readings can be large or run the other way.

Assay: qHTS assay to identify inhibitors of the type 1 interferon - major histocompatibility complex class I in skeletal muscle: Counter screen cell viability and HiBit confirmation (AID 1347412); also: nearly all actives have a fitted effect of over 60% in size
Conditions: iHSKM muscle cells + IFN-b, HiBiT or CellTiter-Glo, 24 h; HiBiT
Method in brief: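 Luminescence read-out: Nano-Glo HiBiT lytic signal from C-terminally HiBiT-tagged HLA-B in CRISPR-edited human myoblasts, plus CellTiter Glo ATP as viability counter screen. IFN-beta 4.0 ng/ml; 24 hrs treatment at 37 C, 5% CO2.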
% is scaled to controls: 0 for no effect and ±100 for the full control effect; potency is read from the fitted curve at half-maximal effect.

Row | SMILES | Potency
1 | CN(C)C/C=C/C(=O)Nc1cccc(C(=O)Nc2cccc(Nc3ncc(Cl)c(-c4c[nH]c5ccccc45)n3)c2)c1 | 1.11 µM (active)
2 | Cc1cc(Nc2cc(N3CCN(C)CC3)nc(/C=C/c3ccccc3)n2)n[nH]1 | 11.1 µM (active)
3 | Cc1cc(O)c(-c2ccc([C@@H](C)CN(C)C)cc2)c2c1[nH]c(=O)c1sccc12 | 0.0787 µM (active)
4 | Cc1ccc([N+](=O)[O-])cc1S(=O)(=O)N(C)/N=C/c1cnc2ccc(Br)cn12 | 0.0497 µM (active)
5 | CC1=C(CO)C(=O)O[C@@H]([C@@H](C)[C@H]2CC[C@H]3[C@@H]4C[C@H]5O[C@]56[C@@H](O)C=CC(=O)[C@]6(C)[C@H]4CC[C@]23C)C1 | 0.883 µM (active)
6 | CCN1CCN(Cc2ccc(NC(=O)Nc3ccc(Oc4cc(NC)ncn4)cc3)cc2C(F)(F)F)CC1 | 5.57 µM (active)

Same assay, conditions: iHSKM muscle cells + IFN-b, HiBiT or CellTiter-Glo, 24 h; Viability; at 45.9 µM (top of the series)

Row | SMILES | activity change, negative = inhibition [%]
7 | COc1cc(C(=O)NC2CCN(C)CC2)c(F)cc1Nc1ncc2c(n1)N(C1CCCC1)CC(F)(F)C(=O)N2C | -23.9
8 | CN(C)C/C=C/C(=O)Nc1cccc(C(=O)Nc2cccc(Nc3ncc(Cl)c(-c4c[nH]c5ccccc45)n3)c2)c1 | 0.891
9 | Cn1cncc1C(N)(c1ccc(Cl)cc1)c1ccc2c(c1)c(-c1cccc(Cl)c1)cc(=O)n2C (stereo not drawn) | -22.3
10 | Cc1cc(O)c(-c2ccc([C@@H](C)CN(C)C)cc2)c2c1[nH]c(=O)c1sccc12 | -2.3
11 | Cc1ccc([N+](=O)[O-])cc1S(=O)(=O)N(C)/N=C/c1cnc2ccc(Br)cn12 | -5.21
12 | CN1CCN(C(=O)c2ccc3cc(CCNc4ncnc5ccc(C#N)cc45)ccc3c2)CC1 | 5.79
13 | CCN1CCN(Cc2ccc(NC(=O)Nc3ccc(Oc4cc(NC)ncn4)cc3)cc2C(F)(F)F)CC1 | -17.1
